Assay outcomes deposited in PubChem BioAssay by several laboratories.
Anthrax LF prot – Bacillus anthracis LF protease inhibitors, primary screen, biochemical, multiplex microsphere, MLPCN library | 0.12% of 360,000 active | multiplex microsphere protease cleavage assay | inhibition, % at 10 µM | AID 588501, 2011 | Lethal factor (Bacillus anthracis), P15917; note: plate controls were buffer without enzyme for full effect and enzyme alone for no effect
Target sequence (P15917 whole entry, looked up): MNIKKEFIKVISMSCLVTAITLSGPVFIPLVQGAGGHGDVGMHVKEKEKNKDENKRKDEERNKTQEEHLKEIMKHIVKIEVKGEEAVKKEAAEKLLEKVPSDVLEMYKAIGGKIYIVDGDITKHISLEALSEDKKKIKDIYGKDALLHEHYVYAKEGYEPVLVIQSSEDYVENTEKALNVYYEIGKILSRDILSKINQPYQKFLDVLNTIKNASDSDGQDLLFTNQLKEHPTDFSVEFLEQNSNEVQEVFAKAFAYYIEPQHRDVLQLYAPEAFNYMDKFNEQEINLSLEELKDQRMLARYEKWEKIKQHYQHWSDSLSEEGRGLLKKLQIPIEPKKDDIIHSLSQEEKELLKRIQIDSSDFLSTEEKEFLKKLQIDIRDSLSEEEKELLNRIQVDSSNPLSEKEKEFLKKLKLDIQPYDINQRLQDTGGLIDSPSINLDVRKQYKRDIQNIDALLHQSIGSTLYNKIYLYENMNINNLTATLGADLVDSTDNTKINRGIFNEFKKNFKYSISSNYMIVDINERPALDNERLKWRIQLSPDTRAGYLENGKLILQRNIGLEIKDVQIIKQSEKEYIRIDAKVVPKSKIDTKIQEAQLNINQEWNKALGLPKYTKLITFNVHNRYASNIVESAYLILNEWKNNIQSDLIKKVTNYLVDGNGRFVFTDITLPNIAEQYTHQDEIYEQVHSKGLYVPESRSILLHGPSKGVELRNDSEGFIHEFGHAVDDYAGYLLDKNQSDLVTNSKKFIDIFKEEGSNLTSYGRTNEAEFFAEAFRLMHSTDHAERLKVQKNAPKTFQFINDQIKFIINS
Bead autofluor – flagged as autofluorescent in microsphere protease counterscreen | compound autofluorescence counterscreen, microsphere flow cytometry; hits give high values | fluorescence intensity (test concentration not listed) | 3.1% of 360,000 active; in the data active = fluorescence intensity above about 16000; inconclusive = no clear call, values can overlap the other calls
BoNT-F LC inh – BoNT/F light chain protease inhibitors, primary screen, biochemical, flow cytometry, MLPCN library; Botulinum neurotoxin type F light chain protease (Clostridium botulinum); Multiplex microsphere protease cleavage assay; inhibition, % at 10 µM; 0.22% of 360,000 active; in the data active = inhibition above about 35%, passing the limit was not always enough; inconclusive = no clear call, values can overlap the other calls; note: plate controls were buffer without enzyme for full effect and enzyme alone for no effect
BoNT A protease – BoNT/A light chain protease inhibitors, primary screen, biochemical, flow cytometry, MLPCN library; Botulinum neurotoxin type A light chain protease (Clostridium botulinum A str. ATCC 3502); 0.17% of 360,000 active; multiplex microsphere protease substrate cleavage; inhibition, % at 10 µM; note: plate controls were buffer without enzyme for full effect and enzyme alone for no effect
3CLpro inhibitor – SARS-CoV 3CLpro protease inhibitors, primary screen, biochemical, quenched FRET; Replicase polyprotein 1ab (Severe acute respiratory syndrome coronavirus), P0C6X7; recombinant SARS-CoV 3CLpro, quenched FRET peptide cleavage; inhibition, % at 6 µM; 0.14% of 290,000 active; AID 1706, 2009; in the data active = inhibition above about 12%
Starred values were filed as active, the others as inactive; ? = inconclusive; . = no result shown. Compounds with a hit are over-represented: about 3.5% of the library has one in this group of screens. Cut-off read from the data, not from the text of the source, unless noted: active = inhibition above about 30%; inconclusive = no clear call, values can overlap the other calls; inactive = below that.

SMILES	Anthrax LF prot	Bead autofluor	BoNT-F LC inh	BoNT A protease	3CLpro inhibitor
O=C1c2ccccc2NC2(CCCCC2)N1c1ccc(O)cc1	54*	6978	156*	5	-7
Cc1noc(NS(=O)(=O)c2ccc(N/C=C\C(=O)c3ccncc3)cc2)c1C	-3	8787	11	2	1
CCOC(=O)C1CCCN(C(=O)CCc2ccccc2)C1 (centres undefined)	-14	5961	-10	-2	2
CC(C)c1ccc(C2N3CC4([N+](=O)[O-])CN2CC([N+](=O)[O-])(C3)C4(C)C)cc1 (centres undefined)	-3	2390	1	0	2
COc1ccc(CN(C#N)c2nc(C)cc(C)n2)cc1	18	4153	?	0	-4
Nc1nnnn1/N=C/c1ccccc1OCc1ccc(Cl)cc1Cl	0	22215*	2	3	-3
O=C(c1cccc(S(=O)(=O)N2CCOCC2)c1)N1CCCc2ccccc21	-1	6155	4	1	-1
CCOC(=O)c1c(C)n(CCN2CCN(C)CC2)c2ccc(OC)cc12	-2	20539*	-5	-1	-1
O=C(c1sc2ccccc2c1Cl)N1CCN(c2ccccn2)CC1	1	5573	11	2	2
COc1cccc(C(C2C(=O)CC(C)(C)CC2=O)C2C(=O)CC(C)(C)CC2=O)c1	10	3838	0	-2	0
O=C(c1cc2cc(Br)ccc2oc1=O)N1CCN(c2ccccn2)CC1	-3	16477*	0	0	2
COC(=O)c1sccc1-c1ccc(C(=O)Nc2ccccc2)o1	1	19373*	2	?	6
COCCSc1nnc(NC(=O)c2ccc(OC)c([N+](=O)[O-])c2)s1	1	4499	0	0	-3
COc1ccccc1OCc1nnc(SCC(=O)c2cc(Cl)ccc2OC)o1	1	21782*	3	?	0
CCCCCn1c(SCC(=O)OCC)nc2cc(C(=O)NCc3ccco3)ccc2c1=O	-6	21498*	-10	-6	4
Cc1ccc(NCC(O)C(O)C(O)CO)cc1C (centres undefined)	-2	20300*	-2	1	-1
Cc1ccc2c(c1)CCCN2C(=O)c1cc2ccccc2oc1=O	-3	16268*	0	?	8
CCCN1CCN(C(c2cc3cc(OCC)ccc3[nH]c2=O)c2nnnn2C2CCCCC2)CC1 (centres undefined)	-2	22710*	5	?	-4
CCc1nnc(NC(=O)c2ccc(Cl)nc2)s1	-3	3843	-2	0	-4
C=CCSc1nc(N)c(C#N)c(-c2ccc(C)cc2)c1C#N	-8	4379	-5	0	3
CCOc1ccc(/C(O)=C2\C(=O)C(=O)N(CCOCCO)C2c2ccccc2OC)cc1 (centres undefined)	-1	23386*	-2	?	-1
O=C(O)CC(Cn1[nH]nnc1=S)c1ccccc1 (centres undefined)	1	22296*	0	?	1
Cc1ccc(S(=O)(=O)NCc2ccc(C(=O)NC3CC3)cc2)cc1	6	9834	-4	4	3
COc1ccc(CCNC(=O)Cn2c(=O)n(CC3CCCO3)c(=O)c3cc(OC)c(OC)cc32)cc1OC (centres undefined)	.	.	.	.	4
CCOC(=O)c1c(N)nn(C(C)=O)c1-c1ccccc1	-2	2420	1	1	-2
SMILES	Anthrax LF prot	Bead autofluor	BoNT-F LC inh	BoNT A protease	3CLpro inhibitor
COc1ccc(OC)c(-c2cc(C(=O)Nc3c(C)n(C)n(-c4ccccc4)c3=O)no2)c1	-5	16603*	-4	-1	2
COc1ccccc1C(=O)NC(=O)CSc1nncn1C(C)C	-4	4587	3	1	.
CC1=C(C#N)C(NC(=O)C2CCCCC2)(C(F)(F)F)C(=O)N1 (centres undefined)	-4	22461*	3	0	-3
Cc1c(NC(=O)c2n[nH]c(=O)c3ccccc23)c(=O)n(-c2ccccc2)n1C	-4	21768*	4	3	-1
CN(N)C(=S)Nc1ccc(F)cc1	-6	3501	1	-1	6
CC(C#N)Sc1ccc(S(=O)(=O)N2CCCC2)cn1 (centres undefined)	-6	4170	-4	0	.
Cn1nnc2cc(C(=O)NC(C)(C)C)ccc21	-1	3783	6	1	3
Cc1ccc2nc(N3CCN(S(=O)(=O)c4ccc(C)c(Cl)c4)CC3)c(C#N)cc2c1	13	21608*	12	?	-2
Cc1cccc(OCc2nnc(NC(=O)Cc3cccs3)s2)c1	-2	16333*	-2	0	2
CCSc1nnc([C@@H](N)Cc2c[nH]c3ccccc23)o1	-10	9078	-16	-1	-1
CCCCn1c(O)c(C(C)=Nc2cccc(C(=O)O)c2)c(=O)[nH]c1=O	0	21668*	0	?	2
CC(C)(CO)NCc1ccccc1OCC(=O)Nc1ccccc1	-3	6667	-8	-1	1
CN1CCn2c1nc(N1CCCCC1)nc2=O	0	21803*	-9	-6	10
CCn1c(=N)n(CC(O)c2ccco2)c2ccccc21 (centres undefined)	-2	28325*	-19	-11	-2
COc1ccccc1NC(=O)c1cc2c(CO)cnc(C)c2oc1=Nc1ccc(OC)c(OC)c1	-3	4151	-3	0	4
CCOC(=O)c1oc2ccccc2c1CN1CCCCC1	1	3108	0	0	2
COc1cccc(-n2c(SCC(=O)Nc3sc4c(c3C(N)=O)CCC4)nc3ccccc3c2=O)c1	-3	16606*	-2	-1	0
CCc1cccc(OCCCN2C(=O)NC(C)(C)C2=O)c1	-2	22570*	3	0	-2
COc1cccc2cc3c(=O)oc4ccccc4c3nc12	-6	2485	-11	0	0
Cc1onc(-c2c(F)cccc2Cl)c1C(=O)Nc1cccc2nsnc12	-1	22508*	1	1	-4
COc1ccc2c(c1)CCC1C2=NN(/C(C)=C/C(C)=O)C1c1cccc(F)c1 (centres undefined)	6	62503*	24	-25	2
CCn1c(SCC(=O)N2CCCC2)nc2ccccc2c1=O	-4	19212*	4	4	-7
CC1(C(=O)NC(=S)N(CCC#N)c2ccccc2)CC1(Cl)Cl (centres undefined)	-7	21445*	4	3	4
Cc1ccc2c(c1)N(CC(=O)N1CCN(C3CCCCC3)CC1)C(=O)CO2	-1	5993	-1	0	-2
